High-throughput results (PubChem)
Many of the other results were omitted from the sample, so hits are more common in it than they were.
14-3-3 PPI – 14-3-3 gamma protein interaction modulation | P61981 | FP, 14-3-3gamma / TMR-pS259-Raf peptide binding | inhibition, % at 40 µM | 160,000 compounds, 0.19% hits | AID 422; in the data active means inhibition above about 30%
Target sequence (P61981 whole entry, looked up): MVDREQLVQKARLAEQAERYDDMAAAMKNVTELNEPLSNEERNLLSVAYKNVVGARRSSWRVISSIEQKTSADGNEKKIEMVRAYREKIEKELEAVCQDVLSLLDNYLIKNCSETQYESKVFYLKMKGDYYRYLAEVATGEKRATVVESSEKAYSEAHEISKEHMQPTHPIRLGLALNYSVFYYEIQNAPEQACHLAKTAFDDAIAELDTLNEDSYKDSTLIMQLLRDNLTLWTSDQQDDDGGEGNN
Of the large screens only hits and unclear results are named; the others gave an inactive call; ! = not active in a repeat.

Cc1nnc(-c2ccccc2)nn1	14-3-3 PPI 86
CC1(C)CC(=O)C2=C(C1)N(Cc1ccccc1)C1=C(C(=O)CC(C)(C)C1)C2c1ccc(O)cc1	none
Cc1c(NC(=O)C(C)C)cccc1-c1nc2ccccc2[nH]1	none
CSc1nnc2c(n1)OC(c1ccc(N(C)C)cc1)Nc1ccccc1-2 (stereo not drawn)	none
CCOc1ccc(-n2nc3ccc(NC(=O)c4ccco4)cc3n2)cc1	none
CCCCn1c(CCNC(=O)c2ccc(F)cc2)nc2ccccc21	none
Cc1ccc(C(=O)Nc2sc3c(c2C(=O)NCC2CCCO2)CCCC3)cc1 (stereo not drawn)	none
COCCNC(=O)c1c[nH]c2ccc(S(=O)(=O)N(C)c3ccc(F)cc3)cc2c1=O	none
Cc1ccc(CSc2nnc3c(n2)OC(c2ccncc2)Nc2ccccc2-3)cc1 (stereo not drawn)	14-3-3 PPI 76
COC(=O)C1=C(C)N(C)C(C)=C(C(=O)OC)C1c1ccc(C(F)(F)F)cc1	none
Cc1cccc(C(=O)Nc2ccc(O)cc2)c1	none
COc1ccc(NC(=O)c2c(C)c(-c3ccc(C)cc3)nc3ccccc23)cc1	none
CCOC(=O)c1c[nH]c2c(Br)cccc2c1=O	none
C1COCCOCCN(CCOCCOCCN2CCOCCOCCOCCOCC2)CCOCCO1	none
COC(=O)C1=C(C(=O)OC)SC(=C2C(=S)C(C)(C)N(C(=O)CN3C(=O)c4cccc5cccc(c45)C3=O)c3cc(C)ccc32)S1	none
Cc1ccc2cc3cc(C(=O)NCCCN4CCC(C)CC4)oc3nc2c1	none
O=S(=O)(c1ccc2ccccc2c1)N1CCc2cc(Br)ccc21	none
COc1ccccc1CNc1ccc(C(=O)O)cc1S(=O)(=O)Nc1cccc(C(F)(F)F)c1	none
CCOC(=O)C1=C(C)Nc2nc(SCc3cccc(C)c3)nn2C1c1ccc([N+](=O)[O-])cc1 (stereo not drawn)	none
Cc1ccccc1Cn1c(CCNC(=O)c2ccc(F)cc2)nc2ccccc21	14-3-3 PPI 32
O=C1C(Nc2ccccc2)=CC(=NS(=O)(=O)c2cccs2)c2ccccc21	none
CCCC(=O)c1cn(CC(=O)OC)c2ccccc12	none
Nc1c2c3c(c(Cl)ccc3[nH]c1=O)C(=O)c1ccccc1-2	none
C=CCN(CC=C)C(=O)C[n+]1ccc(C(N)=O)cc1	14-3-3 PPI 40.0
CC1(C)CC(=S)C=C(N2CCCCC2)C1	14-3-3 PPI 125
O=C1Nc2cc(C(=O)N3CCOCC3)ccc2SC1N1CCOCC1 (stereo not drawn)	14-3-3 PPI 38!
Cc1cccc(-n2nc3c(c2NC(=O)c2ccc(Br)o2)CS(=O)C3)c1C (stereo not drawn)	none
Cc1c(C)c2cc(Cl)c(O)c(CN3CCN(C)CC3)c2oc1=O	none
C=CCOc1ccc(C2Nc3ccc(Br)cc3-c3nnc(SC)nc3O2)cc1 (stereo not drawn)	none
Clc1ccc(C2=Nn3c(nnc3-c3ccccc3)SC2)cc1	none
COc1ccc(-c2nc3ccccc3c(C(=O)Nc3ccc(Br)cc3)c2C)cc1	none
CCCSc1nnc2c(n1)OC(c1ccc(Cl)cc1)Nc1ccccc1-2 (stereo not drawn)	none
COc1cccc2cc(C(=O)C[n+]3ccc(N(C)C)cc3)c(=O)oc12	none
CC(=O)CC(O)c1ccccn1 (stereo not drawn)	none
N[C@@H](Cc1ccc(O)c(O)c1)C(=O)O	none
CCN(CC)Cc1c(O)c(Cl)cc2c(C)cc(=O)oc12	14-3-3 PPI 63.4
CCc1ccc(NS(=O)(=O)c2ccc3[nH]cc(C(=O)NCc4ccc(C)cc4)c(=O)c3c2)cc1	none
CNc1ccc(OC)c2c1C(=O)c1ccccc1C2=O	none
Cc1cc(NS(=O)(=O)c2ccc3[nH]c(=O)sc3c2)ccc1Br	none
Cc1ccc(CNC(=O)c2c(C)cc(=O)oc2C)cc1	none
CSC1=NC(=Cc2ccc(N(C)C)cc2)C(=O)S1	14-3-3 PPI 125
c1ccc(COCCOCCN2CCOCCOCCOCCOCCOCC2)cc1	14-3-3 PPI 119
O=C(c1cccnc1)N1N=C(C(F)(F)F)CC1(O)c1cccnc1 (stereo not drawn)	none
CCC(C)OC(=O)C1=C(C)NC2=C(C(=O)CC(c3ccccc3)C2)C1c1cccc2ccccc12 (stereo not drawn)	none
Cc1oc(NC(=O)C(F)(F)F)c(C#N)c1C	14-3-3 PPI 33
O=C(c1ccc(Sc2ccccc2Cl)c([N+](=O)[O-])c1)N1CCN(c2ccc(F)cc2)CC1	none
Cc1c(Cl)c(C)c([N+](=O)[O-])c(O)c1C=Nc1ccc(Br)cc1	none
CC1(C)CC(=O)C2=C(C1)Nc1nc(SCc3ccc(Cl)cc3)[nH]c(=O)c1C2c1ccccc1 (stereo not drawn)	none
C=CCN(CC=C)C(=O)C[n+]1cccc(C(N)=O)c1	none
CSc1ccccc1N=Cc1nc(-c2ccccc2)oc1O	none
CCN1/C(=C/c2ccc3ccccc3[n+]2CC)Sc2ccc(C)cc21	none
CCOC(=O)C1=C(N)OC2=C(C(=O)CC(C)(C)C2)C1c1ccc(OC)c(OC)c1 (stereo not drawn)	none
Cc1ccccc1N(C)S(=O)(=O)c1ccc2[nH]cc(C(=O)NCC3CCCO3)c(=O)c2c1 (stereo not drawn)	none
O=C(C[n+]1ccc2ccccc2c1)c1ccccc1	14-3-3 PPI 45
COc1ccc(OC)c(NC(=O)c2c(C)c(-c3ccccc3)nc3ccccc23)c1	14-3-3 PPI 53
O=C(NC1CCCCCC1)c1c(O)c2ccccc2[nH]c1=O	none
CCCSc1nnc2c(n1)OC(c1ccc(N(CC)CC)cc1)Nc1ccccc1-2 (stereo not drawn)	14-3-3 PPI 39
Cc1ccc(NC(=O)c2ccccc2NC(=O)c2cccs2)c(C(=O)c2ccccc2)c1	none
CC(=O)C(CCC#N)(CCC#N)c1ccccc1	none
COc1ccc(Cn2c(SCC(=O)N3CCCc4ccccc43)nc3cc(OC)c(OC)cc3c2=O)cc1	none
O=C1c2ccccc2C(=O)c2c1oc1c3c(ccc21)OCN(Cc1cccnc1)C3	none
COCCCNC(=O)c1c[nH]c2ccc(S(=O)(=O)N(C)c3c(C)cccc3C)cc2c1=O	none
CCCSc1nnc2c(n1)OC(c1ccco1)Nc1ccccc1-2 (stereo not drawn)	none
CCCCCn1c2ccccc2c2nc3ccccc3nc21	none
O=C(CCCN1C(=O)c2ccccc2C1=O)N1CCOCCOCCOCCOCCOCC1	none
CCc1ccccc1N(C)S(=O)(=O)c1ccc2[nH]cc(C(=O)NCCc3ccccc3)c(=O)c2c1	none
C=CCc1cccc(C=Nc2cc(Br)ccc2O)c1O	14-3-3 PPI 42.5
Cc1cccc(C)c1N(C)S(=O)(=O)c1ccc2[nH]cc(C(=O)NCc3ccccn3)c(=O)c2c1	14-3-3 PPI 44
O=C(CSc1nccn1-c1ccc([N+](=O)[O-])cc1)Nc1cc(C(F)(F)F)ccc1Cl	none
Cc1ccc(-n2nc3c(c2NC(=O)c2ccc(C(C)(C)C)cc2)CS(=O)(=O)C3)cc1	none
CCC(C)OC(=O)C1=C(C)NC2=C(C(=O)CC(c3ccccc3)C2)C1c1cc(OC)c(OC)cc1Br (stereo not drawn)	14-3-3 PPI 38.8
